Test results taken from PubChem BioAssay (NCATS).
Inconclusive results are not listed. A number with no mark means an inactive call. Active and inactive are the calls of the source. The call rests on the fitted dose curve; in most records, active means well fitted inhibition curve with a large enough effect; inconclusive means small, poorly fitted or top-dose-only effect; inactive means flat fitted curve, though single readings scatter.

How the values were obtained:
[1] = Drug repurposing screens with cells derived from glioblastoma tumor samples (AID 1345199); conditions: GBM patient neurospheres viability, ATP luminescence, 48 h; for Potency: tumour line A; on all read-outs here: nearly all actives have a fitted effect of over 40% in size
Method in brief: (§1)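 Primary testing used CD133+ neurospheres from four GBM patients, seven concentrations, 48 h exposure and ATP-based viability; confirmation added three slower-growing patient lines.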

astro = control astrocytes; test: as above; conditions: viability, ATP luminescence, 48 h; series mostly up to 45.9 µM
Method in brief: as §1

[2] = at 45.9 µM (top of the series), tumour line B
On the % scale 0 is the no-effect control and ±100 the full control effect; potency means the concentration at half of the fitted maximal effect.

SMILES	activity, negative = cell killing [1, 2]	Potency [1]	Potency (astro)	activity, negative = cell killing ([1]; at 46.1 µM (top of the series), tumour line C)
CNC(C)CCC=C(C)C (stereo unspecified)	-23.7%	11.2 µM (active)	inactive	
CN(C)C(=O)CCSC(SCCC(=O)O)c1cccc(/C=C/c2ccc3ccc(Cl)cc3n2)c1 (stereo unspecified)			17.8 µM (active)	
Cc1cccc(C)c1NC(=O)C1CCCCN1C (stereo unspecified)	-7.34%		inactive	2.03%
CC1=CC(=C(c2ccc(N)cc2)c2ccc(N)cc2)C=CC1=N			3.16 µM (active)	
C=C1CC[C@H](O)CC1=C/C=C1\CCC[C@]2(C)[C@@H]([C@H](C)CC[C@@H](O)C(C)(C)O)CC[C@@H]12	-20.7%	8.91 µM (active)	inactive	
